MITF primary = inhibitors of human MITF | AlphaScreen MITF homodimerization, bead proximity signal | 650,000 compounds, 0.91% hits | AID 1259374 | inhibition, % at 2.6 µM; in the data active = inhibition above about 50%
FBW7 act = activators of human E3 ligase FBW7; Q969H0; AlphaScreen FBW7–phospho-cyclin E peptide binding, activator screen; normalized activity (activation), % at 26.1 µM; 650,000 compounds, 0.13% hits; AID 1259310; in the data active = normalized activity above about 1.9%;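 note: purified mutant Fbw7 with reduced substrate affinity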
GPR151 ag = human GPR151 activation. Q8TDV0. PathHunter beta-arrestin GPR151 cells, luminescence. activation, % at 11.2 µM. 650,000 compounds, 1% hits. AID 1508602; in the data active = activation above about 4.9%
Target sequence (Q8TDV0 whole entry, looked up): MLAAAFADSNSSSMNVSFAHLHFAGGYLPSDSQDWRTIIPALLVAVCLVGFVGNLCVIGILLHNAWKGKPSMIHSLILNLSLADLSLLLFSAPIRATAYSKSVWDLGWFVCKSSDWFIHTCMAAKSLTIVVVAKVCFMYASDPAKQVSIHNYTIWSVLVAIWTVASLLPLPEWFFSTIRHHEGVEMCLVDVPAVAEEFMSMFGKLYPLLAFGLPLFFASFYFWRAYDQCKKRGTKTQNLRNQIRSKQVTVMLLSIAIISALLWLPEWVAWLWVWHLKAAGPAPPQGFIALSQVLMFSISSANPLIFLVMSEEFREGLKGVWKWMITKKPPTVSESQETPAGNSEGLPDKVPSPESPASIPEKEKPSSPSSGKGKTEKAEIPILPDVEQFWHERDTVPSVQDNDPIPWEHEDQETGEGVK
TEAD-YAP inh = TEAD-YAP interaction inhibition; 640,000 compounds, 1.4% hits; inhibition, % at 9.12 µM; HEK-TIYL cells, TEAD-Gal4/YAP UAS-luciferase luminescence; in the data active = inhibition above about 32%
GPR151 conf act = human GPR151 activation, confirmation screen | activation, % at 11.2 µM | AID 1508609 | 6,700 tested, under 10 active | GPR151 PathHunter beta-arrestin cells, luminescence, 90 min; % of EA-reagent control over plate median | shares compounds with GPR151 ag;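 active = mean percent activation across replicates above the confirmation screen cutoff of 4.91%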
GPR119 ag = counter-screen for GPR151 activators: effect on human GPR119; activation, % at 11.2 µM; GPR119 PathHunter beta-arrestin cells, luminescence, 90 min; 0 = compound-well median, 100 = enzyme-acceptor control; shares compounds with GPR151 ag; 6,700 compounds, 0.3% hits;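 active = mean percent activation in the counterscreen above 29.09%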;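 note: counterscreen on off-target GPR119 to flag nonselective hits from the GPR151 activator screen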
A number is an active result; 0 = inactive; - = no result shown; ! = not confirmed by another sample. A selection: hits, their analogues and other compounds. The true share with any hit is near 3.4%.

SMILES	MITF primary	FBW7 act	GPR151 ag	TEAD-YAP inh	GPR151 conf act	GPR119 ag
O=C(CNC(=O)c1cccs1)OCc1c(Cl)cccc1Cl	0	0	5.4	0	0	0
CCc1nn(CC(=O)NCCN(C)C2CCCCC2)c(=O)c2cc3sc(C)cc3n12	0	0	8.6	0	0	0
Cc1cc(-n2c(SCC(=O)NCc3ccco3)nc3n[nH]c(C)c3c2=N)ccc1Cl	0	0	0	0	-	-
COc1ccc(Br)c(/C=N/NC(=O)COc2cccc3cccnc23)c1	0	0	0	0	-	-
c1ccc(-n2nnnc2CSc2nc3ccccc3o2)cc1	0	0	6.6	0	0	0
Cc1nc2sc(C(=O)c3ccc(Br)cc3)c(N)c2c(C)c1CC(=O)c1ccccc1	0	0	7.0	0	0	0
Cc1ccc(S(=O)(=O)N2C(=O)CCC2C(=O)O/N=C(\N)c2ccccc2)cc1 (centres undefined)	0	0	8.4	0	0	0
C[C@@H](Cn1nc(-c2cccs2)oc1=O)NC(=O)CC1CCCC1	0	0	0	0	-	-
Cc1c(N=Cc2ccccc2)cc([N+](=O)[O-])cc1[N+](=O)[O-]	0	0	5.3	0	0	0
CCc1nn(CC(=O)N2C(C)CCCC2C)c(=O)c2cc3oc(C)cc3n12 (centres undefined)	0	0	0	0	-	-
CCOc1cc(C(=O)NCc2ccccc2)ccc1OC	0	0	14	0	0	0
CN(C)CCN(C)Cc1ccc(N(C)C)cc1	0	0	0	0	-	-
O=S(=O)(c1cccc(S(=O)(=O)N2CCOCC2)c1)c1ccc(Cl)c(Cl)c1	0	0	5.5	0	0	0
O=C(NCCc1nnc2n1CCN(Cc1cccc3ccccc13)CC2)C1CCCO1 (centres undefined)	0	0	0	0	-	-
Cc1cc(C)c2cc(C#N)c(N3CCCN(C(=O)CCC(=O)O)CC3)nc2c1	0	0	0	0	-	-
CC(C(=O)Nc1ccc(Br)cn1)N1Cc2ccccc2C1=O (centres undefined)	0	0	7.2	84.7	0	0
CNC(=O)NC(=O)N(C)S(C)(=O)=O	0	0	0	0	-	-
Cc1cc(C)c2c(c1)/C(=N/Nc1ccc(S(N)(=O)=O)cc1[N+](=O)[O-])CCC2	0	0	0	0	-	-
NS(=O)(=O)c1ccc(N/N=C2\CCc3ccccc32)c([N+](=O)[O-])c1	0	0	7.5	0	0	0
CC1=C(C(=O)N2CCCC2)C2(CCCCCC2)OC1=O	0	0	0	0	-	-
COc1ccc(N/C=C(/C#N)c2nc(-c3ccccc3)cs2)cc1	0	0	10.0	0	0	0
COc1cccc2c1OCCCN(Cc1nc(Cc3ccccc3Cl)no1)C2	0	0	5.7	0	0	0
O=C(C[n+]1cccc(CO)c1)Nc1nccs1	0	0	0	0	-	-
CCN1CCCC1CNS(=O)(=O)c1ccc(C(=O)Nc2ccccc2)cc1 (centres undefined)	0	0	10	0	0	0
Cc1ccc(CNC(=O)C(C)SCc2ccccc2)cc1 (centres undefined)	0	0	8.1	0	0	0
SMILES	MITF primary	FBW7 act	GPR151 ag	TEAD-YAP inh	GPR151 conf act	GPR119 ag
Cc1ccc2nc(C(C#N)C(=O)c3nc(S(C)(=O)=O)ncc3Cl)[nH]c(=O)c2c1 (centres undefined)	0	0	0	0	-	-
CC(=O)Nc1ccc(NS(=O)(=O)c2ccc([N+](=O)[O-])cc2)cc1	0	0	18	0	0	0
O=C(O)c1ccc2nc(N3CCCCC3)sc2c1	0	0	0	0	-	-
CC(C)CNc1nnnc2c1cnn2-c1ccccc1	0	0	9.6	0	0	0
Oc1ccc(-c2cn3ccccc3n2)cc1O	0	0	0	0	-	-
CCOC(=O)C1CCN(C(=O)c2cc(S(=O)(=O)N3CCCC3)cn2C)CC1	0	0	0	0	-	-
CCCCSc1nnc2c(n1)OC(C)(C)Nc1ccccc1-2	0	0	5.1	0	0	0
Cc1ccc(-n2cnc3cc(C(=O)NCCc4ccccc4)ccc32)c(C)c1	0	0	5.5	0	0	0
CCS(=O)(=O)N1CCN(Cc2cc(OC)c(O)c(OC)c2)CC1	0	0	0	0	-	-
COc1ccc(CNC(=O)CCCc2nc3ccccc3c(=O)[nH]2)cc1	0	0	6.3	0	0	0
Cc1cc(C)cc(NC(=O)c2ccc(Cl)c(Cl)c2)c1	0	0	5.4	0	0	0
C=CCOc1ccc(/C=N/NC(=O)CSc2nc(C)cc(C)n2)cc1OCC	0	0	12	0	0	0
Cn1cc(CN2CCN(Cc3ccccc3)C(CCO)C2)c2ccccc21 (centres undefined)	0	0	0	0	-	-
Cc1noc(C)c1CSc1nc2sc3c(c2c(=O)n1-c1ccccc1)CCCC3	0	0	0	0	-	-
CCN1C(=O)CC(N2CCC(C(=O)N3CCOCC3)CC2)C1=O (centres undefined)	0	0	15	0	0	0
Cn1c(=NC(=O)CS(=O)(=O)c2ccccc2)sc2ccccc21	0	0	5.0	0	0	0
COc1ccc(CNC(=O)CCCc2ccccc2)cc1	0	0	0	0	-	-
CS(=O)(=O)N(CC(=O)N1CCN(c2ccccc2)CC1)Cc1ccc(Cl)cc1	0	0	5.0	0	0	0
Cc1ccccc1C(=O)Nc1ccc(S(=O)(=O)Nc2ccc(F)cc2)cc1	0	0	0	0	-	-
COc1ccccc1CNC(=O)c1cnn2c(C)c(Cc3ccccc3F)c(C)nc12	0	0	0	0	-	-
COc1ccc(CC(=O)Nc2c3c(nn2C(C)(C)C)CSC3)cc1	0	0	0	0	-	-
C=CCOC(=O)C1=C(C)NC(C)=C(C(=O)OCC=C)C1c1cn(-c2ccccc2)nc1-c1ccc(Br)cc1	0	0	5.0	0	0	0
COc1ccc([N+](=O)[O-])cc1NC(=O)c1sc2ncnc(N3CCC(C)CC3)c2c1C	0	0	13	0	0	0
O=C(c1ccccc1)c1ccc(C(=O)N2CCCCC2)o1	0	0	6.7	0	0	0
Cc1cc(C)c(N2C(=O)C3C4C=CC(CO)(O4)C3C2=O)c(C)c1 (centres undefined)	0	0	0	0	-	-
SMILES	MITF primary	FBW7 act	GPR151 ag	TEAD-YAP inh	GPR151 conf act	GPR119 ag
COc1ccc(-c2nc3c4cnn(-c5ccc(C)cc5)c4ncn3n2)cc1	0	0	0	0	-	-
O=[N+]([O-])c1ccc(N2CCCC2)cc1NCCO	0	0	0	0	-	-
Cc1nc2c(C(=O)NC3CCCC3)cnn2c(C)c1Cc1ccc(F)cc1	0	0	0	0	-	-
O=C(CCN1CCN(C2c3ccccc3-c3ccccc32)CC1)Nc1ccc(F)cc1	0	0	6.8	0	0	0
CCOc1ccccc1OCCCCN1CCOCC1	0	0	0	0	-	-
Cn1c2c(c(=O)n(C)c1=O)C(c1ccc(Cl)cc1)C1=C(CC(C)(C)CC1=O)N2 (centres undefined)	0	0	5.5	0	0	0
COc1ccccc1/C=N/NC(=O)C(=O)Nc1ccccc1OC	0	0	0	0	-	-

Source: PubChem BioAssay
